An excerpt weighted towards active compounds, which were near 14% of everything screened.
HCMV antiviral – blocks human cytomegalovirus replication. HFF cells, HCMV-luciferase reporter, 72 h; hits give low values. activity change, negative = inhibition, % at 57.5 µM. 4.5% of 410,000 active. AID 1259415; in the data active = activity change below about -60%; inconclusive = no clear call, values can overlap the other calls; inactive = above about -39%
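Inhibition of viral replication was scored as loss of reporter luminescence in HFFs infected with HCMV-luciferase (MOI 1 PFU/cell) for 72 h; compounds tested at 2 doses, normalized to buffer and Salinomycin controls.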
Pf growth 96h – P. falciparum growth inhibition at 96 hours. P. falciparum luciferase reporter growth, 96 h. Potency, µM (titrated, usually from 28.7 µM), inactives show at the highest dose activity change, negative = inhibition, hits mostly inhibitors. 6.9% of 320,000 active; note: potency is the fitted concentration of half-maximal effect
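Parasite growth measured via integrated firefly luciferase reporter in P. falciparum. Infected erythrocytes at 2% hematocrit, 0.05% parasitemia final were treated 96 hours at 37 C under 5% CO2, and luminescence was read.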
Pf growth 48h – inhibits P. falciparum growth in the first generation, 48 h | P. falciparum luciferase growth in erythrocytes, 48 h | Potency, µM (titrated, usually from 28.7 µM), for the others: top-dose activity change, negative = inhibition, usual class: inhibitors | 5.9% of 310,000 active; note: potency is the fitted concentration of half-maximal effect
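Firefly luciferase activity from engineered P. falciparum reports growth; inhibitors lower the luminescent signal. Cultures contained 2% hematocrit erythrocytes at 0.1% final parasitemia.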
Sm TGR block – S. mansoni TGR enzyme inhibition; Q962Y6; purified TGR, DTNB reduction, TNB absorbance 405 nm; Potency, µM (highest dose often 114 µM), for inactives: at the top dose activity change, negative = inhibition, most hits filed as inhibitors; 3% of 360,000 active; note: potency is the fitted concentration of half-maximal effect; nearly all actives have a fitted effect of over 60% in size
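TGR 20 nM + NADPH 100 uM (dispensed conc.), cpd preinc 15 min RT; start with NADPH (500 uM addition) then DTNB (15 mM addition). Kinetic TNB absorbance, 405 nm filter. Four-parameter Hill fit across titration.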
Giardia FBPA inh – inhibitors of Giardia lamblia fructose-1,6-bisphosphate aldolase; A8B2U2; purified Giardia FBPA; Potency, µM (titrated, usually from 59.6 µM), for inactives: at the top dose activity, negative = inhibition, most hits filed as inhibitors; 0.71% of 290,000 active; note: potency is the fitted concentration of half-maximal effect; nearly all actives have a fitted effect of over 55% in size
Target sequence (A8B2U2 whole entry, looked up): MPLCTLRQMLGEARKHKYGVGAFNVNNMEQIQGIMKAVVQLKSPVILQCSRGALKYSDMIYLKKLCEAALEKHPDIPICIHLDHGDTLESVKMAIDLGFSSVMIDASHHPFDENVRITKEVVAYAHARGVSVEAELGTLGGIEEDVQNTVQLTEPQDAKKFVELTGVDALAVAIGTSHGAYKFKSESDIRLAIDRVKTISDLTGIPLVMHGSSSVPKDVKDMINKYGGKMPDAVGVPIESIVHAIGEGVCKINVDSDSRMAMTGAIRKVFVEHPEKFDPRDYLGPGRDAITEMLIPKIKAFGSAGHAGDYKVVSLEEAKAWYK
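40 nM FBPA preincubated 10 min at RT with compound (up to 57.5 uM final), then substrate plus GAPDH/TPI/NAD/arsenate coupling and diaphorase/resazurin added. Fluorescence read after 20 min at RT, 525/598 nm.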
* hit, by the source's call; [ ] = dose if it differs, or a comment. Unless noted, calls come from the whole dose curve; as a rule, active = well fitted curve in the direction sought with a large enough effect; inconclusive = small, poorly fitted or top-dose-only effect, or another doubt; inactive = no such curve, though single readings can be large; an effect the other way counts as inactive or inconclusive. % is set by controls: 0 for no effect and ±100 for the full control effect.

Clc1ccc(OCCCc2nc(-c3ccncc3)no2)c(Cl)c1 was read as HCMV antiviral 0, Pf growth 96h 24%, Pf growth 48h 44%, Sm TGR block 6% and Giardia FBPA inh 2%.
C=CC(=O)NC(NC(=O)C=C)c1ccccc1F was read as HCMV antiviral -27, Pf growth 96h 9.3µM*, Pf growth 48h inconclusive, Sm TGR block 7% and Giardia FBPA inh -1%.
O=C(CSc1ccc2nnc(-c3ccccn3)n2n1)Nc1ccc2c(c1)OCO2 was read as HCMV antiviral 6, Pf growth 96h 1.9µM*, Pf growth 48h 3.7µM*, Sm TGR block 1% and Giardia FBPA inh 15%.
For COc1ccc(OC)c(-c2nnc3n2N=C(c2ccc(OC)c(OC4CCCC4)c2)CS3)c1 the results were HCMV antiviral -88*.
`O=C(Nc1c2c(nn1-c1ccccc1)CS(=O)(=O)C2)C1CC1` gave HCMV antiviral 15.
For CCCC(O)(c1ccc(Br)cc1)C(CN1CCOCC1)c1ccc(Cl)cc1 (stereo unspecified) the results were HCMV antiviral inconclusive, Pf growth 96h 39%, Pf growth 48h 2.3µM*, Sm TGR block 7% and Giardia FBPA inh -20%.
Screening CCN(CC)CCNC(=O)c1ccc2c(=O)n(C3CCCC3)c(=S)[nH]c2c1 returned HCMV antiviral 11, Pf growth 96h 3%, Pf growth 48h 2.3µM*, Sm TGR block -4% and Giardia FBPA inh 6%.
Screening CCN(C(=O)C(C)Sc1ccc(S(=O)(=O)N2CCN(C)CC2)cn1)c1ccccc1 (stereo unspecified) returned HCMV antiviral -8, Pf growth 96h 12µM*, Pf growth 48h inconclusive and Sm TGR block inconclusive.
Screening COc1ccc(C(C#N)CC(=O)c2ccc(OC)c(OCc3ccccc3)c2)cc1OC (stereo unspecified) returned HCMV antiviral -70*.
Cc1ccc(NC(=O)CN(C)C(=O)COC(=O)c2ccc(Cl)cc2O)cc1 was read as HCMV antiviral 5, Pf growth 96h 31%, Pf growth 48h -21% and Sm TGR block -24%.
`COc1cc(C)ccc1OCc1cc(C(=O)NCCN2CCOCC2)no1` gave HCMV antiviral 78, Pf growth 96h -13%, Pf growth 48h 24%, Sm TGR block -23% and Giardia FBPA inh -6%.
Screening Nc1sc(-c2ccccc2)cc1C(=O)N1CCN(c2ccccc2)CC1 returned HCMV antiviral -38.
`COc1ccc(C(=O)Nc2nc3ccc(S(C)(=O)=O)cc3s2)cc1` gave HCMV antiviral 62, Pf growth 96h 7%, Pf growth 48h -29%, Sm TGR block -2% and Giardia FBPA inh 1%.
For CNC(=S)Nc1ccc([N+](=O)[O-])c(C)c1 the results were HCMV antiviral inconclusive, Pf growth 96h 73%[5.75 µM], Pf growth 48h 18%, Sm TGR block 40µM* and Giardia FBPA inh 0%.
Screening CCOC(=O)c1cnc2ccc(Cl)cc2c1Nc1ccc(OCC)cc1 returned HCMV antiviral 19 and Sm TGR block -3%.
Screening Cc1noc2ncnc(Oc3ccc4ccccc4c3)c12 returned HCMV antiviral -20, Pf growth 96h 0%, Pf growth 48h 0%, Sm TGR block 11% and Giardia FBPA inh 4%.
`CCOc1ccc(-c2nc3ccc(-c4nc5ccc(N6CCN(C)CC6)cc5[nH]4)cc3[nH]2)cc1` gave Giardia FBPA inh -26%.
Screening COc1ccc(-c2noc(CCC(=O)O)n2)cc1 returned HCMV antiviral -28, Pf growth 96h inconclusive, Pf growth 48h 0%, Sm TGR block 0% and Giardia FBPA inh -1%.
For COc1ccc(-c2c(C)sc(NC(=O)c3ccnn3C)c2C#N)cc1 the results were HCMV antiviral -89*, Pf growth 96h -21%, Pf growth 48h 4%, Sm TGR block -1% and Giardia FBPA inh -6%.
CCN(CC(=O)Nc1ccccc1C(F)(F)F)C(=O)CCS(=O)(=O)c1ccc(C)cc1 was read as HCMV antiviral 2, Pf growth 96h 2%, Pf growth 48h 13% and Sm TGR block 2%.
`C/C(=N\NC(=O)CNc1ccccc1)c1ccccc1` gave HCMV antiviral inconclusive, Pf growth 96h inactive, Pf growth 48h 0%, Sm TGR block 0% and Giardia FBPA inh 0%.
`Clc1ccc(OCc2nc(-c3ccccn3)no2)c(Br)c1` gave HCMV antiviral -61*, Pf growth 96h 39%, Pf growth 48h 190%, Sm TGR block -15% and Giardia FBPA inh -2%.
Screening O=c1[nH]c(C2CCN(S(=O)(=O)c3ccccc3F)CC2)nc2c1nnn2Cc1ccc2c(c1)OCCO2 returned HCMV antiviral 24, Pf growth 96h inconclusive, Pf growth 48h -15% and Sm TGR block -17%.
For CCCCCCCCCCCCCCCC[N+](C)(C)Cc1ccc(F)cc1 the results were HCMV antiviral -89*.
Screening COc1ccc([C@H]2NC(=O)C[C@@H]2C(=O)N2CCOCC2)cc1 returned HCMV antiviral -11.
COC(=O)c1[nH]c2cc(OC)ccc2c1NC(=O)CN1CCN(c2cccc(C)c2)C(C)C1 (stereo unspecified) was read as HCMV antiviral -31, Pf growth 96h 10µM*, Pf growth 48h 12µM*, Sm TGR block -22% and Giardia FBPA inh -8%.
`Nc1ccc(N2CCCC2)c(S(=O)(=O)Nc2cccc(C(F)(F)F)c2)c1` gave HCMV antiviral -69*.
Screening CCOC(=O)CNC(=O)Cn1cnc2c(nnn2-c2ccc(OC)cc2)c1=O returned HCMV antiviral -12, Pf growth 96h 40%, Pf growth 48h -19%, Sm TGR block 5% and Giardia FBPA inh 13%.
Screening O=C(NN1C(=O)/C(=C/C=C/c2ccco2)SC1=S)c1ccccc1O returned HCMV antiviral -18, Pf growth 96h 171%, Pf growth 48h 76%, Sm TGR block 2.8µM* and Giardia FBPA inh -11%.
Screening Cc1noc(/C=C/c2cccnc2)c1[N+](=O)[O-] returned HCMV antiviral -98*, Pf growth 96h inconclusive, Pf growth 48h inconclusive, Sm TGR block inconclusive and Giardia FBPA inh 0%.
O=c1c(-c2ccc(Br)cc2)coc2c(CN3CCOCC3)c(O)ccc12 was read as HCMV antiviral 0, Pf growth 96h inconclusive, Pf growth 48h 2.6µM*, Sm TGR block -17% and Giardia FBPA inh -1%.
For Cc1ccc(-c2cc3nccc(-c4cc([N+](=O)[O-])ccc4O)n3n2)cc1 the results were HCMV antiviral -63* and Sm TGR block -2%.

From PubChem
